# In the supplement of paper PMC8007513:
# Structures can show the parent of a compound that is named as a salt. ± gives the standard error. Screen size: about 1,300 compounds; about 130 (10%) showed an effect of 50% or more. The sample as a whole holds a higher share of strong results than the screen did.
# Tested on: Trichoderma virens ATCC 9645
# Test: growth yield (OD600) with compound + IPBC relative to untreated control; higher = less growth inhibition
# Details: compound concentration: 100 uM, IPBC concentration: 200 ng/ml
# Method in brief: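 Growth appears as means of duplicate screens, relative to the control containing neither agent. To obtain it, OD600 was read on a BioTek EL800 at 40 h and 72 h. The cultures were 100 μl aliquots in 96-well plates at 30 °C, holding Trichoderma virens ATCC 9645 spores at 15,000 spores ml^−1 in potato dextrose broth, library compounds at 100 μM final, and, in some wells, a biocide at 200 ng ml^−1.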
Structure (SMILES),growth yield (40 h),growth yield (72 h)
CC(C)CC(=O)N[C@H](C(=O)N[C@H](C(=O)N[C@@H](CC(C)C)[C@@H](O)CC(=O)N[C@@H](C)C(=O)N[C@@H](CC(C)C)[C@@H](O)CC(=O)O)C(C)C)C(C)C [Pepstatin A] + CCCCNC(=O)OCC#CI [3-iodo-2-propynyl butylcarbamate (IPBC)],96.4 ± 11%,103 ± 6.7%
CN(C)CCOC(c1ccc(Cl)cc1)c1ccccn1 (configuration not stated) [Carbinoxamine maleate salt] + CCCCNC(=O)OCC#CI [3-iodo-2-propynyl butylcarbamate (IPBC)],103 ± 9.4%,102 ± 4.9%
O=C(O)Cc1ccccc1Nc1c(Cl)cccc1Cl [Diclofenac sodium] + CCCCNC(=O)OCC#CI [3-iodo-2-propynyl butylcarbamate (IPBC)],44.79 ± 0.32%,74.7 ± 1.5%
COc1cc2nc(N3CCN(C(=O)c4ccco4)CC3)nc(N)c2cc1OC [Prazosin hydrochloride] + CCCCNC(=O)OCC#CI [3-iodo-2-propynyl butylcarbamate (IPBC)],84.82 ± 0.32%,92.6 ± 1.1%
CN(C)CC/C=C1\c2ccccc2CSc2ccccc21 [Dosulepin hydrochloride] + CCCCNC(=O)OCC#CI [3-iodo-2-propynyl butylcarbamate (IPBC)],77.5%,99 ± 1.1%
CN(C)CCC=C1c2ccccc2C=Cc2ccccc21 [Cyclobenzaprine hydrochloride] + CCCCNC(=O)OCC#CI [3-iodo-2-propynyl butylcarbamate (IPBC)],65.1%,88.41 ± 0.73%
CN(C)CC/C=C1/c2ccccc2Sc2ccc(Cl)cc21 [Chlorprothixene hydrochloride] + CCCCNC(=O)OCC#CI [3-iodo-2-propynyl butylcarbamate (IPBC)],24.5 ± 7.9%,83.6 ± 8.9%
OCCN1CCN(CC/C=C2/c3ccccc3Sc3ccc(Cl)cc32)CC1 [Zuclopenthixol dihydrochloride] + CCCCNC(=O)OCC#CI [3-iodo-2-propynyl butylcarbamate (IPBC)],4.92 ± 0.16%,3.57 ± 0.21%
O=C(CCCCCCC(=O)Nc1ccccc1)NO [Vorinostat] + CCCCNC(=O)OCC#CI [3-iodo-2-propynyl butylcarbamate (IPBC)],107 ± 9.5%,99.5 ± 3.9%
OCCOCCN1CCN(C2=Nc3ccccc3Sc3ccccc32)CC1 [Quetiapine hemifumarate] + CCCCNC(=O)OCC#CI [3-iodo-2-propynyl butylcarbamate (IPBC)],72.75 ± 0.64%,85.7 ± 3.2%
Oc1c(Cl)cc(Cl)c(Cl)c1Cc1c(O)c(Cl)cc(Cl)c1Cl [Hexachlorophene] + CCCCNC(=O)OCC#CI [3-iodo-2-propynyl butylcarbamate (IPBC)],19.4 ± 4.8%,80.2 ± 2.6%
CN(C)CCOC1=Cc2ccccc2Sc2ccc(Cl)cc21 [Zotepine] + CCCCNC(=O)OCC#CI [3-iodo-2-propynyl butylcarbamate (IPBC)],38.6 ± 0.16%,97.7%
Cc1ccc(Cl)c(Nc2ccccc2C(=O)O)c1Cl [Meclofenamic acid sodium salt monohydrate] + CCCCNC(=O)OCC#CI [3-iodo-2-propynyl butylcarbamate (IPBC)],71.3 ± 1.4%,85.3 ± 1.8%
CN[C@@H]1[C@H](O[C@H]2[C@H](O[C@H]3[C@H](O)[C@@H](O)[C@H](N=C(N)N)[C@@H](O)[C@@H]3N=C(N)N)O[C@@H](C)[C@]2(O)C=O)O[C@@H](CO)[C@H](O)[C@H]1O [Streptomycin sulfate] + CCCCNC(=O)OCC#CI [3-iodo-2-propynyl butylcarbamate (IPBC)],101 ± 3.8%,99.9 ± 1.1%
O=C(O)COC(=O)Cc1ccccc1Nc1c(Cl)cccc1Cl [Aceclofenac] + CCCCNC(=O)OCC#CI [3-iodo-2-propynyl butylcarbamate (IPBC)],79.9 ± 0.48%,95.9 ± 1.7%
CC(C)C(=O)OCC(=O)[C@@]12O[C@H](C3CCCCC3)O[C@@H]1C[C@H]1[C@@H]3CCC4=CC(=O)C=C[C@]4(C)[C@H]3[C@@H](O)C[C@@]12C [Ciclesonide] + CCCCNC(=O)OCC#CI [3-iodo-2-propynyl butylcarbamate (IPBC)],107 ± 6.8%,103 ± 5.8%
